Bioassay records (PubChem)
C diff growth: C. difficile growth inhibitors, primary screen, HTS; actives 0.25% (n = 86,000); growth activity, negative = inhibition, % at 16 µg/mL (by protocol); Clostridium difficile clinical isolate growth, OD600, 24 h; active compounds read low; AID 1259249, 2017;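 active = mean growth activity at or below -80% and every replicate also at or below -80%; inconclusive = mean at or below -80% but some replicate above -80%; inactive = mean growth activity above -80%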;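 note: 0% = DMSO wells and -100% = levofloxacin 16 µg/mL wells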
Pf Dd2 inh: P. falciparum Dd2 growth inhibitors, primary screen, SYBR Green fluorescence, single dose replicates; 72 h; active compounds read low; activity change, % at 10 µM; actives 2.3% (n = 94,000); in the data active = activity change below about -80%; inconclusive = no clear call, values can overlap the other calls
T cruzi growth-1: T. cruzi intracellular proliferation inhibitors, primary screen, cell-based, beta-gal Tulahuen parasites, NIH3T3 host, luminescence; T. cruzi beta-gal in NIH3T3, GalScreen luminescence, 90 h; inhibition, % at 8.34 µM; actives 5.9% (n = 77,000); AID 624255, 2012;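 active = mean inhibition above about 93%, with at least 55% of replicates each passing it, limit read from the data, passing the limit was not always enough; inconclusive = only one of those two conditions holds; inactive = neither condition holds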
T cruzi growth-2: T. cruzi intracellular proliferation inhibitors, confirmation, cell-based, NIH3T3 host, beta-gal parasite, luminescence, cherry-pick | shares compounds with T cruzi growth-1 | T. cruzi beta-gal in NIH3T3, GalScreen luminescence, 90 h | inhibition, % at 8.35 µM | actives 72% (n = 5,600);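 active = mean replicate inhibition above about 95% and at least 55% of replicates individually reaching it, limit read from the data; inconclusive = only one of the two criteria is met; inactive = neither criterion is met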
T cruzi growth-3: inhibitors of intracellular T. cruzi replication, confirmation, NIH3T3 host cells, beta-gal parasites, cherry-pick, set 2; shares compounds with T cruzi growth-1; T. cruzi beta-gal in NIH3T3, GalScreen luminescence, 90 h; inhibition, % at 2.09 µM; actives 21% (n = 5,600); AID 651740, 2012;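 active = mean inhibition above about 95%, with at least 55% of replicates also reaching it, limit read from the data; inconclusive = meets just one of the two conditions; inactive = meets neither condition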;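 note: plate controls were neutral control median for no effect and positive control median for full effect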
3T3 cytotox: cytotoxicity in mouse NIH/3T3 fibroblasts, confirmation, cytotoxicity control for T. cruzi proliferation inhibitor project, cell-based, cherry-pick, single point; NIH/3T3 viability, CellTiter-Glo ATP luminescence, 90 h; shares compounds with T cruzi growth-1; actives 14% (n = 5,600); cytotoxicity (signal decrease), % at 8.35 µM;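 active = mean signal decrease across replicates above about 35% based on untreated-well scatter, with enough replicates individually passing, limit read from the data; inconclusive = no rule stated though some were filed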;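 note: 0% = median of neutral control wells and 100% = median of positive control wells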
3T3 cytotox 2: NIH/3T3 fibroblast cytotoxicity, confirmation, cytotoxicity control, cell-based, cherry-pick, single point, set 2 | AID 651744, 2012 | inhibition, % at 24.9 µM | NIH/3T3 viability, CellTiter-Glo ATP luminescence, 90 h | actives 56% (n = 5,600) | shares compounds with T cruzi growth-1;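 active = mean loss of cell viability signal at or above a set limit, and enough replicates individually reaching it; inconclusive = meets only the mean limit or only the replicate share; inactive = meets neither condition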;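 note: 0% = median of neutral control wells and 100% = median of positive control wells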
An asterisk follows results filed as active; u = inconclusive; x = no result shown. The list is not random: actives were taken first. Their share in the collection is about 6.7%.

SMILES	C diff growth	Pf Dd2 inh	T cruzi growth-1	T cruzi growth-2	T cruzi growth-3	3T3 cytotox	3T3 cytotox 2
O=C(NCC1CC1)[C@H]1[C@H](CO)[C@H]2Cn3c(ccc(-c4cccnc4)c3=O)[C@@H]1N2C(=O)C1CC1	1	x	69	x	x	x	x
COc1ccccc1NC(=O)N[C@H]1CC[C@H](CCn2cc(-c3ccccc3OC)nn2)O[C@@H]1CO	7	27	149*	20	22	1	u
O=S(=O)(Cc1ccccc1)N1CCCCN2[C@H](C1)[C@H](c1ccc(C#Cc3ccccc3)cc1)[C@@H]2CO	3	0	104*	108*	u	26	107*
C[C@@H]1CCCCO[C@H](CN(C)C(=O)C2CCCCC2)[C@H](C)CN([C@H](C)CO)C(=O)c2cc(NC(=O)c3ccncc3)ccc2O1	0	x	0	x	x	x	x
CCCC#Cc1cnc2c(c1)C(=O)N([C@@H](C)CO)C[C@H](C)[C@@H](CN(C)C)O2	2	8	-18	x	x	x	x
COc1ccc2c3c(n(C)c2c1)[C@H](CO)N(C(C)=O)CC31CCN(C(=O)c2ccccc2)CC1	-1	22	x	x	x	x	x
O=C(C[C@H]1C=C[C@@H](NC(=O)C2CCC2)[C@H](CO)O1)NCc1ccncc1	1	4	-28	x	x	x	x
O=C(C[C@@H]1CC[C@H]2[C@@H](COC[C@@H](O)CN2Cc2cccc(F)c2)O1)NCCc1ccncc1	x	8	-31	x	x	x	x
C[C@H]1CCCCO[C@H](CN(C)Cc2ccc3c(c2)OCO3)[C@@H](C)CN([C@@H](C)CO)C(=O)c2cc(NS(=O)(=O)c3ccc(Cl)cc3)ccc2O1	x	-53	u	101*	68	12	104*
COc1cccc(-c2ccc3c(c2)[C@H]2[C@H](CCN2S(=O)(=O)c2ccc(F)cc2)[C@@H](CO)N3C)c1	3	-4	88	x	x	x	x
OC[C@H]1[C@H](c2ccc(-c3cccc(F)c3)cc2)[C@H]2CN(Cc3cncnc3)CCCCN21	-3	-22	94*	92	-5	15	105*
C[C@H](CO)N1C[C@H](C)[C@@H](CN(C)Cc2ccncc2)Oc2ncc(C#Cc3ccccn3)cc2C1=O	0	-3	u	108*	47	-14	7
CC(=O)N(C)C[C@@H]1[C@@H](c2ccc(C3=CCCC3)cc2)[C@@H](CO)N1CC1CC1	-7	-24	42	x	x	x	x
C[C@@H]1CN([C@@H](C)CO)C(=O)c2cc(NC(=O)Nc3cccc4ccccc34)ccc2O[C@H]1CN(C)Cc1ccc2c(c1)OCO2	3	-4	16	x	x	x	x
C[C@@H]1CCCCO[C@H](CN(C)C(=O)Nc2ccccc2)[C@@H](C)CN([C@H](C)CO)C(=O)c2cc(NC(=O)Nc3ccccc3)ccc2O1	4	-17	37	x	x	x	x
C[C@@H]1CN([C@@H](C)CO)C(=O)Cc2cc(NC(=O)Nc3ccccc3)ccc2O[C@@H]1CN(C)Cc1ccc2c(c1)OCO2	7	-16	83	x	x	x	x
Cc1ccc(-c2ccc3c(c2)O[C@H](CN(C)Cc2ccc(F)cc2)[C@H](C)CN([C@@H](C)CO)S3(=O)=O)cc1	5	-25	97*	106*	u	19	69*
C[C@@H]1CN([C@H](C)CO)C(=O)c2cc(NS(=O)(=O)c3ccc(Cl)cc3)ccc2O[C@@H](C)CCCCO[C@@H]1CN(C)S(=O)(=O)c1cccs1	10	-68	101*	116*	79	-13	12
COc1ccc(CN(C)C[C@H]2OCCCC[C@H](C)Oc3ccc(NC(=O)NC(C)C)cc3C(=O)N([C@H](C)CO)C[C@H]2C)cc1	3	x	-31	x	x	x	x
Cc1noc(C)c1S(=O)(=O)Nc1ccc2c(c1)C(=O)N([C@H](C)CO)C[C@@H](C)[C@@H](CN(C)Cc1ccc(C(F)(F)F)cc1)OCCCC[C@H](C)O2	x	-41	87	x	x	x	x
CCC(=O)N(C)C[C@H]1Oc2cc(C#CCN(C)C)ccc2S(=O)(=O)N([C@@H](C)CO)C[C@@H]1C	-1	-2	102*	104*	u	26	19
C[C@H](NC(=O)C[C@H]1C=C[C@@H](NC(=O)Nc2ccc3c(c2)OCO3)[C@@H](CO)O1)c1ccccc1	8	-3	x	x	x	x	x
CN1C(=O)c2cc(NC(=O)c3ccc4c(c3)OCO4)ccc2OC[C@@H]2O[C@H](CC(=O)O)CC[C@@H]21	0	-9	16	x	x	x	x
CC(C)CC#Cc1ccc2c(c1)O[C@H](CN(C)Cc1ccccn1)[C@H](C)CN([C@@H](C)CO)S2(=O)=O	-5	-76	126*	100*	52	22	104*
C[C@@H]1CCCCO[C@H](CN(C)C(=O)Nc2ccc(F)cc2)[C@H](C)CN([C@@H](C)CO)C(=O)c2cc(NC(=O)c3ccccc3)ccc2O1	1	-62	86	x	x	x	x
N#Cc1ccc(-c2ccc3c(c2)[C@H]2[C@H](CCN2S(=O)(=O)c2cccc(F)c2)[C@H](CO)N3)cc1	-2	-9	13	x	x	x	x
C[C@@H]1CCCCO[C@@H](CN(C)C(=O)Nc2ccc3c(c2)OCO3)[C@H](C)CN([C@@H](C)CO)C(=O)c2cc(NC(=O)Nc3ccc(F)cc3)ccc2O1	2	4	33	x	x	x	x
C[C@H]1CN([C@@H](C)CO)C(=O)c2cc(NS(=O)(=O)c3ccc(F)cc3)ccc2O[C@H]1CN(C)Cc1ccc(Cl)c(Cl)c1	31	-8	63	x	x	x	x
C[C@@H]1CCCCO[C@H](CN(C)CC2CCCCC2)[C@@H](C)CN([C@@H](C)CO)C(=O)c2cc(NS(=O)(=O)c3cn(C)cn3)ccc2O1	4	-13	-12	x	x	x	x
CC(C)CC#Cc1ccc2c(c1)O[C@H](CN(C)Cc1cccnc1)[C@@H](C)CN([C@H](C)CO)S2(=O)=O	9	x	96*	104*	100*	16	104*
